PubChem BioAssay
Calls of active or inactive are those of the source. No rule for the calls is given here.

What follows are molecules tested against Pantothenate synthetase (Mycobacterium tuberculosis (strain ATCC 25618 / H37Rv)) (UniProt P9WIL5) (assay: Coupled enzyme confirmation of inhibitors against recombinant Mtb PanC (AID 375;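 also: 0% = full reaction with vehicle and 100% = no enzyme background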)). Details: coupled enzyme assay; at 10 µM, hits give high values.
Chain of Pantothenate synthetase (Mycobacterium tuberculosis (strain ATCC 25618 / H37Rv)) (P9WIL5 whole entry, looked up): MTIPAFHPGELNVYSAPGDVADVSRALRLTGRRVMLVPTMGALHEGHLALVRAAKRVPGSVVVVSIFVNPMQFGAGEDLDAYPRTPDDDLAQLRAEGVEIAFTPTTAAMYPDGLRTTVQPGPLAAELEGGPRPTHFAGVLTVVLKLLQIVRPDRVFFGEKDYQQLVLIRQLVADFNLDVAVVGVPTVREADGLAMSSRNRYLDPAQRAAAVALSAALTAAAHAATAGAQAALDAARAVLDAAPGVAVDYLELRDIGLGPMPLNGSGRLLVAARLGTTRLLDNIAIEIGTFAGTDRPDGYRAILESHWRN

Row | SMILES | inhibition
1 | Cc1cc(C)nc(SCc2ccc3nonc3c2)n1 | 1% (inactive)
2 | O=C(O)C1C2CCC(C2)C1C(=O)NCCCn1ccnc1 (stereo not given) | 12% (inactive)
3 | COc1ccccc1CNC(=O)Nc1cccs1 | 0% (inactive)
4 | Cn1c(=O)c2c(nc(CN3CCCCC3)n2CCCc2ccccc2)n(C)c1=O | 2% (inactive)
5 | O=C(Cn1cnc2c(nnn2Cc2ccc(Cl)cc2)c1=O)NCC1CCCO1 (stereo not given) | 0% (inactive)
6 | O=C(Cc1ccsc1-c1ccccc1)NO | 0% (inactive)
7 | O=C(Nc1nc2c(s1)CCCC2)C1COc2ccccc2O1 (stereo not given) | 0% (inactive)
8 | CCN1C(=O)CC(C(=O)Nc2ccc(F)cc2)SC1=Nc1ccc2c(c1)OCO2 (stereo not given) | 6% (inactive)
9 | COc1cccc(-c2noc(CCC(=O)NC3CCCCC3)n2)c1 | 1% (inactive)
10 | CCN1C(=O)/C(=C/N2CCc3ccccc32)SC1=S | 0% (inactive)
11 | COCC(=O)N(Cc1cc2cc(OC)ccc2[nH]c1=O)c1ccccc1 | 0% (inactive)
12 | O=C(CSc1ncn[nH]1)c1ccco1 | 0% (inactive)
13 | O=C(Nc1cnn(Cc2ccc(F)cc2)c1)c1cnccn1 | 2% (inactive)
14 | O=S(=O)(NCc1cccnc1)c1cccc2nsnc12 | 12% (inactive)
15 | NC(=O)c1ccsc1NC(=O)COC(=O)Cc1ccsc1 | 3% (inactive)
16 | N#CCCN1CCN(S(=O)(=O)c2ccc(S(=O)(=O)NC3CCCC3)cc2)CC1 | 0% (inactive)
17 | COc1cccc(NC(=O)c2nnn(Cc3ccc(Br)cc3F)c2N)c1 | 7% (inactive)
18 | C=CCn1c(=O)c2ccccc2n2c(SC(C)C(=O)Nc3nc(-c4ccccc4)cs3)nnc12 (stereo not given) | 4% (inactive)
19 | CCc1nc(C)ccc1OCC(=O)O | 3% (inactive)
20 | CCCS(=O)(=O)N1CCCC(C(=O)N2CCC(Cc3ccccc3)CC2)C1 (stereo not given) | 0% (inactive)

Row | SMILES | inhibition
21 | Cc1ccccc1NC(=O)C1CCN(c2cnccn2)CC1 | 0% (inactive)
22 | Cn1cccc1Cc1nnc(SCC(=O)Nc2ccc(F)cc2)n1-c1ccc(F)cc1 | 4% (inactive)
23 | O=C(CN1CCOCC1)N1CCN(C(=O)CN2CCOCC2)CC1 | 6% (inactive)
24 | COc1ccc(S(=O)(=O)n2ccnc2)c2cccnc12 | 4% (inactive)
25 | CCCC1(C(=O)OCC)NC(c2ccc(N(C)C)cc2)C2C(=O)N(c3ccc(F)cc3)C(=O)C21 (stereo not given) | 3% (inactive)
26 | C/C(=C\c1cc(C(=O)O)c(C)o1)CO | 0% (inactive)
27 | CCOc1ccccc1C(=O)N1CCN(c2cccc(Cl)c2)CC1 | 0% (inactive)
28 | COc1ccc(-n2c(=O)[nH]cc(C(=O)Nc3ccc(NC(C)=O)cc3)c2=O)cc1 | 6% (inactive)
29 | Cc1csc2nc(CSc3ccc(Cl)cc3)cn12 | 0% (inactive)
30 | COc1ccc(-n2nc(C(=O)Nc3ccc4c(c3)OCO4)c3c4ccccc4n(C)c3c2=O)cc1 | 2% (inactive)
31 | Oc1cccc2ccc(Nc3ccccn3)nc12 | 8% (inactive)
32 | Cc1cccc(OCC(=O)Nc2ccccc2N2CCN(C(=O)C(C)C)CC2)c1C | 5% (inactive)
33 | COc1ccc(Cl)cc1S(=O)(=O)n1cnc2ccccc21 | 1% (inactive)
34 | O=C(CCS(=O)(=O)c1cccc2nsnc12)N1CCN(Cc2ccc3c(c2)OCO3)CC1 | 0% (inactive)
35 | CCOC(=O)C1CCCN(C(=O)Cc2ccc(OC)c(OC)c2)C1 (stereo not given) | 0% (inactive)
36 | Cc1ccc(-c2noc(CCC(=O)NCC3CCN(Cc4cccc(C)c4)CC3)n2)cc1 | 8% (inactive)
37 | Cc1ccc(Cn2ncc3c(NCCCN4CCOCC4)ncnc32)cc1 | 8% (inactive)
38 | O=C(NCc1ccco1)c1noc2c1CCCCC2 | 12% (inactive)
39 | CCOC(=O)N1CCC(Nc2nc3ccccc3n3cnnc23)CC1 | 10% (inactive)
40 | CCn1c(SCC(=O)N2CCCc3ccccc32)nnc1-c1cccs1 | 0% (inactive)
